# In ChEMBL document CHEMBL3433997, “St. Jude Leishmania screening dataset” (2016):
# How the values were obtained:
# Type in all cases: functional
# [1] = target: Solute carrier family 2, facilitated glucose transporter member 1 (Homo sapiens) (UniProt P11166); test: ST_JUDE_LEISH: Cytotoxicity at 2uM final concentration against transgenic Leishmania Mexicana promastigotes LmGLUT1 that are glucose transport deficient and complemented with the human glucose transporter GLUT1. Activity is measured by DNA content using SYBR green in vitro
# [2] = target: Hexose transporter 1 (Plasmodium falciparum) (UniProt O97467); test: ST_JUDE_LEISH: Cytotoxicity at 2uM final concentration against transgenic Leishmania Mexicana promastigotes LmPfHT that are glucose transport deficient and complemented with the Plasmodium falciparum hexose transporter. Activity is measured by DNA content using SYBR green in vitro
# [3] = target: Glucose transporter (Leishmania mexicana) (UniProt O61059); test: ST_JUDE_LEISH: Cytotoxicity at 2uM final concentration against transgenic Leishmania Mexicana promastigotes LmGT2 that are glucose transport deficient and complemented with the L. Mexicana glucose transporter 2. Activity is measured by DNA content using SYBR green in vitro
# Solute carrier family 2, facilitated glucose transporter member 1 (Homo sapiens), sequence (P11166 whole entry): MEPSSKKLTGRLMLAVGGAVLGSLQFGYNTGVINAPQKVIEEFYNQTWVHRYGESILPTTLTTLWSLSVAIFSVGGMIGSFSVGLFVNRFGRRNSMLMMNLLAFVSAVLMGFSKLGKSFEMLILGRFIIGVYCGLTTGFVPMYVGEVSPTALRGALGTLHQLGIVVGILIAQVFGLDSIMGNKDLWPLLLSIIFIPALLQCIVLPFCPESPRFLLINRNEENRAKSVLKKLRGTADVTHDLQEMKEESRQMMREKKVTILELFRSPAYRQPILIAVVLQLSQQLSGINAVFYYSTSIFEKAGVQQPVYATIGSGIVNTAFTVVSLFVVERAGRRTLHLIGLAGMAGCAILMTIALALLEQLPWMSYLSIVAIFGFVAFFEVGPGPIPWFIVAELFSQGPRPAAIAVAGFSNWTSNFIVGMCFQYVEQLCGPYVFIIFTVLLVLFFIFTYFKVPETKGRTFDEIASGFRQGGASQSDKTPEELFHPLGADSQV
SMILES,inhibition [1],inhibition [2],inhibition [3]
COc1ccc2nccc(N3CCC(CCNCc4ccc5c(n4)NC(=O)CS5)CC3)c2n1,4.06%,4.8%,7.97%
CC(C)CC1(C(=O)OC(C)(C)C)CC(C(=O)OC(C)(C)C)C(c2cccs2)N1C(=O)c1ccc(C(C)(C)C)cc1 (centres undefined),3.89%,3.12%,2.67%
O=C(NCc1ccc(Cl)cc1)c1ccc(CN2CCCN(CC3CCCCC3)CC2)cc1,4.46%,5.73%,5.25%
CC(C)Cn1c(N)cc(=O)n(C)c1=O,3.76%,3.45%,3.72%
CCN(CC)c1nc(N)c2c(N)nc3c(c2c1C#N)C(=O)CN3Cc1ccccc1,7.21%,6.8%,6.97%
CCN(CC)CCN(Cc1ccc(-c2ccc(C(F)(F)F)cc2)cc1)C(=O)Cn1c(CCc2cccc(F)c2F)nc(=O)c2cccnc21,0.41%,2.07%,1.66%
CC1(C)[C@H]2CC[C@@H](CNc3nc(NCCc4c[nH]cn4)nc(Nc4ccc(Oc5ccccc5)cc4)n3)[C@@H]1C2,1.23%,-1.54%,-1.61%
CC(C)CCN1CCC(Oc2ccc(NC(=O)c3ccsc3)cc2Cl)CC1,-0.7%,1.67%,1.45%
CCCCOC(=O)[C@H](CCC)NC(=O)c1ccc(NS(=O)(=O)c2ccc3nc(N)[nH]c(=O)c3c2)cc1,0.2%,-1.82%,0.77%
CN1CCC(N2CCN(Cc3ccc(-c4cccc(-c5nc6cc(F)ccc6[nH]5)c4)cc3)CC2)CC1,2.39%,2.13%,2.94%
Cc1nc(-c2cccc(Nc3nccc(NCC(O)c4ccccc4C)n3)c2)cs1 (centres undefined),2.79%,3.57%,3.17%
CC(C)NCc1cccc(-c2ccc(NS(=O)(=O)c3cccc4cccnc34)cc2)c1,13.8%,8.78%,-2.82%
COc1cc2c(cc1OC)C(C(=O)Nc1cc(OC)c(OC)c(OC)c1)C(c1ccc(SC)cc1)N(C)C2=O (centres undefined),1.51%,0.98%,2.73%
O=C(Cc1c[nH]cn1)Nc1cccc(-c2cccc(-c3nc4cc(C(F)(F)F)ccc4[nH]3)c2)c1,9.44%,12.1%,10.4%
O=C(c1ccccc1[N+](=O)[O-])N(Cc1ccccc1)c1ccccn1,4.59%,4.79%,6.57%
O=[N+]([O-])c1ccc(C=NNc2nc(Nc3ccccc3)nc(Nc3ccccc3)n2)o1,13.4%,18.9%,2.58%
COc1ccc2nc(C)cc(Nc3ccc(Oc4ccc(Cl)cc4)c(Cl)c3)c2c1,7.89%,6.68%,2.63%
Fc1ccc(CN2CCN(c3ncnc4cc(-c5ccccc5)sc34)CC2)cc1,-1.67%,-1.81%,-1.83%
Fc1ccc(-c2csc3ncnc(Cl)c23)cc1,-0.36%,-0.72%,-2.14%

SMILES,inhibition [1],inhibition [2],inhibition [3]
CC(=O)OC[C@H]1O[C@@H](C#Cc2ccccc2)[C@H](OC(C)=O)[C@@H](OC(C)=O)[C@@H]1OC(C)=O,1.22%,2.07%,0.66%
COc1ccc(NC(=O)/C=C/c2cc(F)cc(C(F)(F)F)c2)cc1OCCN(C(C)C)C(C)C,9.32%,9.92%,6.4%
COc1ccccc1CNC(=O)c1cc(C2CC2)nc2c1cnn2C(C)C,15.2%,11.5%,8.12%
CCC(C)(CC)C(=O)n1ncc2c3c(N)nc(N)nc3ccc21,65.8%,79.2%,58.6%
COc1cccc(C(=O)NC(C=Cc2ccccc2)c2cc(Cl)c3cccnc3c2O)c1 (centres undefined),2.89%,2.04%,2%
Nc1cccc(CNCc2ccc(-c3ccc(-c4nc5cc(F)ccc5[nH]4)s3)cc2)c1,-2.38%,0.25%,-1.11%
CC1Cc2ccccc2N1S(=O)(=O)c1cccc(C(=O)Nc2nc(-c3ccccn3)cs2)c1 (centres undefined),13.8%,14.6%,5.62%
CC(C)CN1CCCN(Cc2cccc(NC(=O)c3ccc(Cl)c(Cl)c3)c2)CC1,10.4%,10.2%,4.5%
COc1cccc(-c2cc(C(F)(F)F)n3ncc(C(=O)Nc4cc(C)ccc4O)c3n2)c1,2.75%,3.89%,3.36%
N#CCCn1nc(-c2ccc(Cl)cc2)c2c(c1=O)CCCC2,0.21%,1.16%,1.01%
CCn1c2ccccc2c2cc(C=NN=c3cc(C)[nH]c4ccccc34)ccc21,4.76%,6%,0.19%
O=C(/C=C/c1ccc(Cl)cc1)NCCCCCN1CCCN(C(=O)Nc2ccc(Cl)c(C(F)(F)F)c2)CC1,1.83%,2.68%,2.81%
CCOC(=O)c1ccc(N=C2SC(=Cc3cc(Br)ccc3O)C(=O)N2C)cc1,3.33%,1.81%,3.81%
CC(C)Cn1cc(C2CCN(CCN3CCC(CNC(=O)c4ccc(-c5ccc(C#N)cc5)cc4)CC3)CC2)c2ccccc21,2.71%,5.31%,2.53%
Cc1cc(N/N=C/c2ccccc2[N+](=O)[O-])c2cc(F)ccc2n1,2.14%,1.95%,0.94%
CC(=O)Nc1ccc(COc2ccc(Nc3ccnc4cc(-c5ccccn5)ccc34)cc2)cc1,3.41%,1.28%,1.17%
COc1cccc(CCN(Cc2ccccc2-c2ccc(CNC3CC(C)(C)NC(C)(C)C3)cc2)C(=O)NC2CCCCC2)c1,0.9%,0.87%,2.67%
CCc1cc(Br)c2c(c1)C(NCCCNc1cc(=O)c3ccccc3[nH]1)CCN2 (centres undefined),3.82%,2.76%,5.63%
Cc1ccccc1C1CCN(C2CCC(NC(=O)c3ccc(-c4cc(C(F)(F)F)nn4C)s3)CC2)CC1 (centres undefined),10.8%,9.92%,9.51%
